From PubChem BioAssay (NCATS)
Active and inactive are the calls of the source. The call rests on the fitted dose curve; in most records, active means well fitted curve in the direction sought with a large enough effect; inconclusive means small, poorly fitted or top-dose-only effect, or effect the other way, or another doubt; inactive means no such curve, though single readings can be large or run the other way.

Experiment: Inducers of the Endoplasmic Reticulum Stress Response (ERSR) in human glioma: Validation (AID 504836); further: 0% is about no effect
Settings: human glioma cells, ER stress response reporter; series mostly up to 38.3 µM; activation: at the top concentration
Method in brief: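 Stably transfected U87-MG human glioma cells carrying a GRP78-based luminescent sensor were seeded at 1000 cells/well, pin-dosed with compounds and incubated 16 h. Luciferase reagent was then added, and end-point luminescence was read after 10 min at room temperature.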

SMILES | activation
Cc1[nH]c(=O)c(C#N)cc1-c1ccc2nccn2c1 | -3.49% (inactive)
c1cnc(N2CCN(Cc3ccc4c(c3)OCO4)CC2)nc1 | 1.07% (inactive)
CC1=C(C)C(=O)C(CCCCC#CCCCC#CCO)=C(C)C1=O | 0.948% (inactive)
CNCCC(Oc1ccccc1OC)c1ccccc1 (stereo not drawn) | -2.3% (inactive)
NC(N)=N/N=C/c1c(Cl)cccc1Cl | 0.535% (inactive)
OC(CN1CCC(Cc2ccc(F)cc2)CC1)c1ccc(Cl)cc1 (stereo not drawn) | -4.44% (inactive)
c1cc(CN2CCCCC2)cc(OCCCNc2nc3ccccc3s2)c1 | 1.93% (inactive)
C[N+](C)(C)CCOC(=O)CCC(=O)OCC[N+](C)(C)C | -3.18% (inactive)
CN1CCC(=C2c3ccccc3CC(=O)c3sccc32)CC1 | -2.48% (inactive)
Cc1cc(C)c(/C=C2\C(=O)Nc3ccccc32)[nH]1 | 0.328% (inactive)
CN1Cc2c(N)cccc2C(c2ccccc2)C1 (stereo not drawn) | -6.09% (inactive)
C#CCN(C)CCCOc1ccc(Cl)cc1Cl | 2.76% (inactive)
CCc1cccc(N(C)C(N)=Nc2cccc3ccccc23)c1 | -4.82% (inactive)
C[C@]12CCC(=O)C=C1CC[C@@H]1[C@@H]2CC[C@@]2(C)[C@H]1CC[C@]2(O)C(=O)CO | -5.7% (inactive)
CCn1ccnc1CC1COc2ccccc2O1 (stereo not drawn) | 1.15% (inactive)
O=C(CCNNC(=O)c1ccncc1)NCc1ccccc1 | -4.94% (inactive)
OCc1cc(C(O)CNCCCCCCOCCCCc2ccccc2)ccc1O (stereo not drawn) | -2.89% (inactive)
CCCn1cnc2c1c(=O)n(CCCCC(C)=O)c(=O)n2C | -1.37% (inactive)
